# Biological target: ATP2B3
# Experiment: pooled miR-30 sensor sort-seq; sequence = guide strand
# Details: shRNA
# Note: reference of the scale not given here.
row,Sequence,sensor-assay potency score (higher = more potent)
1,TTAGGCAACTTTATACAGCAGC,-0.477
2,TTTTCTTGACAGAGTAAGCTAA,-0.151
3,AAAAAAAACAACTACAACCTTG,-0.501
4,TTCTTTTGAACTCTTGGCCCTG,-0.519
5,TTTTTCAAGAGGATCTCTGAGG,-0.749

# Biological target: ATP2C2
# Experiment: as above
# Details: shRNA
row,Sequence,sensor-assay potency score (higher = more potent)
1,TTGTGCTTTGGGCTGGTCCTGA,-0.105
2,TTTAATATCACTTAAGTCCATC,-0.736
3,TTCCTCTTCGTCCTTCTCCAGC,-1.04
4,TCATCTTAAACACTTCTCCGAA,-0.15
5,TCATCTTCACAGACACACCAGA,-0.317
6,TTGTACATGGTGCAGTAGCGGA,-1.45
7,TTCTGCTCTGAACTGAATGGAA,-0.474
8,TTAAACACTTCTCCGAACTGAG,-0.019
9,TAGAGGAACATGTGGTTCCTGA,-0.803
10,TAAGAGGAAAAACTGATCCGGT,-0.305
11,TACGACATCACCAGGAACCAGT,-0.544

# Biological target: ATP6V0A1
# Experiment: as above
# Details: shRNA
row,Sequence,sensor-assay potency score (higher = more potent)
1,TTTCTCAACAAATCGAAGCTTT,0.0812
2,TTATAAGTAAACATCGGCCGTA,-0.196
3,TCTAAGTCAATCATGTCCCGGG,0.648
4,TTTTAATTCGGTCAGTTCCAGG,-1.24
5,TATAAGTAAACATCGGCCGTAC,0.244
6,TTATTCTGGAACTCAACCCAGT,0.03
7,TTGGAAAACATTCACATCTGGA,0.211
8,TTGAATAACCAGACTCTGGGTA,0.472
9,TTGGAGATCATCAATCCTGGTA,0.0241
10,TTTCTTCACATCTTCTAACTTC,-0.0928
11,ATAACAGACATCTTCATCTTAA,-0.304
12,AATACAACATTGAATAACCAGA,-1.17
13,TCTCTTTCTCAACAAATCGAAG,-1.57
14,TTATTGGTAGCAATGTTCCAAA,-1.08
15,TTCCGCACTTTGATGAACCAGA,-0.516
16,TTTATTGGTAGCAATGTTCCAA,0.458
17,TTTCTGAGTCACATCTATGTTG,-0.762
18,TTTCTGTCCAGAATACAACATT,-0.792
19,TAAGCATCTACTATGTTCTGAA,0.161
20,TTTATTCTGGAACTCAACCCAG,-0.592
21,TAAGTCACGAAACTGAACCTTT,-0.177
22,TGACACAACAATAAGCAGCCTC,-0.151
23,TTAAACAGCAGCATCCAAGGTA,0.712
